The full data set covers some 7,900 targets. This sample favours those with a hit. About 0.6% of all pairs of compound and target were hits.
How the values were obtained:
Assay in all cases: log2 fold change, soluble protein after heating vs DMSO (PISA); higher = thermal stabilisation; K562 cells, 10 uM, 30 min; active = over 0.2 and 3.5 SD of the protein, either way, in both replicates (recomputed)
[1] = compound: C1=CC=C(C=C1)[C@H](COC2=CC3=C(C=C2)NC(=O)N3)NC(=O)C4=CC=CN(C4=O)CC5=CC(=C(C=C5)F)F
Outline: (§1)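 Soluble protein was quantified by TMTpro 16plex LC-MS/MS after channel sums were equalised. It was obtained as the supernatant after 21,000xg for 90 min from pooled aliquots of K562 cells (2×10^6 cells/mL, 10 μM compound, 30 min) heated for 3 min across 48°C-58°C and extracted in PBS with 0.5% NP-40 at 4°C. Thermal stability values are relative to control samples and come from duplicates. They are given as log2 fold changes.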

[2] = compound: CC1=C2C(=CC=C1)N=C(N(C2=O)C3=CC=CC=C3C)CN4C=NC5=C(N=CN=C54)N
Outline: as §1

[3] = compound: Cc1sc2c(c1C)C(c1ccc(Cl)cc1)=N[C@@H](CC(=O)OC(C)(C)C)c1nnc(C)n1-2
Outline: as §1

[4] = compound: CC1=C(SC2=C1C(=N[C@H](C3=NN=C(N32)C)CC(=O)N)C4=CC=C(C=C4)Cl)C
Outline: as §1

[5] = compound: c1ccc([C@@H]2C[C@H]2NC2CCNCC2)cc1
Outline: as §1

Measured: log2 fold change

ICMT (UniProt O60725)
Chain of UniProt O60725 (O60725 whole entry, looked up): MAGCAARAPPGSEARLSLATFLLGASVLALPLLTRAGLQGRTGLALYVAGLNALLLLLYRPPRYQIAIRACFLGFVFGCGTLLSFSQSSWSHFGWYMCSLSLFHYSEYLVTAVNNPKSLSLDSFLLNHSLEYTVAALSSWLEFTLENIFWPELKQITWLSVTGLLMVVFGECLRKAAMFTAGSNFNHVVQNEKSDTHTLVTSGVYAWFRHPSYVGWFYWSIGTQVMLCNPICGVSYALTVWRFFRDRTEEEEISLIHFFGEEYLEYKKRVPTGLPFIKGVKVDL
inactive: [1] 0.047 | [2] 0.115 | [3] 0.07

FIZ1 (UniProt Q96SL8)
Chain of UniProt Q96SL8 (Q96SL8 whole entry, looked up): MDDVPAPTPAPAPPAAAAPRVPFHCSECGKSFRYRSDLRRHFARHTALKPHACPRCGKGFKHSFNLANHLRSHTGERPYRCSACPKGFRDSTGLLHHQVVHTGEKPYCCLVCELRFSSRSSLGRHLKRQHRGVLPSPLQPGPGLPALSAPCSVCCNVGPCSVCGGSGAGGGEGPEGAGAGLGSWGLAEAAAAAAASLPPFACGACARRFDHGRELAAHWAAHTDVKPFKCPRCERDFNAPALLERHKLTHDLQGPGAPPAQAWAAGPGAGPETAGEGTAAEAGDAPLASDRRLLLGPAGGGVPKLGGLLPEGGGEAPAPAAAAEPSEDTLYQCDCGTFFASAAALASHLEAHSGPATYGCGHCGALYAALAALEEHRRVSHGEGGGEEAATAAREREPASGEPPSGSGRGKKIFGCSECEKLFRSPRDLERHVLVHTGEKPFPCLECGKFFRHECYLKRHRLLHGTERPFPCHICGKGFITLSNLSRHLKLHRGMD
inactive: [4] -0.297 | [2] -0.097 | [5] 0.044

HNRNPK isoform 3 (UniProt P61978)
inactive: [1] 0.014 | [2] 0.074 | [3] 0.061

FCHO1 (UniProt O14526)
Chain of UniProt O14526 (O14526 whole entry, looked up): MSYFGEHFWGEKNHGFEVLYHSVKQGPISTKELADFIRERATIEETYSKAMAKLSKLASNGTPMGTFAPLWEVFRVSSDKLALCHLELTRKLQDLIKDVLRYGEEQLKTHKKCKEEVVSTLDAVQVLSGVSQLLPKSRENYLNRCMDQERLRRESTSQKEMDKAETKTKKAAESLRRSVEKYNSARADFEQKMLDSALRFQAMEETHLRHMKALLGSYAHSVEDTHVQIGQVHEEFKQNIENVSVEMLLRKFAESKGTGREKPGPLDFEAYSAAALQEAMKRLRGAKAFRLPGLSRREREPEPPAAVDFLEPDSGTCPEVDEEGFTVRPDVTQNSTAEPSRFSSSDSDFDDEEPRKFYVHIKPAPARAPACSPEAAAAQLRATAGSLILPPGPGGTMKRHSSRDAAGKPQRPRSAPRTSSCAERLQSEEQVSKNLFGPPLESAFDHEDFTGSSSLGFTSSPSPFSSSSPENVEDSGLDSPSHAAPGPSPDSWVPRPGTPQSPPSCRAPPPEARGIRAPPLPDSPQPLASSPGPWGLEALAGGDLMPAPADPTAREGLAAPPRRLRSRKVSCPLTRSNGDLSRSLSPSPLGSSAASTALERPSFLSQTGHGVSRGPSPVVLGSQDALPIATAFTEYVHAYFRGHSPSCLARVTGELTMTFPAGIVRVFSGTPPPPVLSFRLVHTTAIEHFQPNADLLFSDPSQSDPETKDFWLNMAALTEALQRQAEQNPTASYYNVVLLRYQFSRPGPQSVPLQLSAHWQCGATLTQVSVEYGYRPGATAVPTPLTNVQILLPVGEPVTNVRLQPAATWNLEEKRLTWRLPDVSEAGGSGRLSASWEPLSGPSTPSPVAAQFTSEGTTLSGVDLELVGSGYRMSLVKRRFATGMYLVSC
inactive: [4] 0.013 | [2] 0.125 | [3] 0.022 | [5] -0.065

FANCD2 isoform 1 (UniProt Q9BXW9)
Chain of UniProt Q9BXW9 (Q9BXW9 whole entry, looked up): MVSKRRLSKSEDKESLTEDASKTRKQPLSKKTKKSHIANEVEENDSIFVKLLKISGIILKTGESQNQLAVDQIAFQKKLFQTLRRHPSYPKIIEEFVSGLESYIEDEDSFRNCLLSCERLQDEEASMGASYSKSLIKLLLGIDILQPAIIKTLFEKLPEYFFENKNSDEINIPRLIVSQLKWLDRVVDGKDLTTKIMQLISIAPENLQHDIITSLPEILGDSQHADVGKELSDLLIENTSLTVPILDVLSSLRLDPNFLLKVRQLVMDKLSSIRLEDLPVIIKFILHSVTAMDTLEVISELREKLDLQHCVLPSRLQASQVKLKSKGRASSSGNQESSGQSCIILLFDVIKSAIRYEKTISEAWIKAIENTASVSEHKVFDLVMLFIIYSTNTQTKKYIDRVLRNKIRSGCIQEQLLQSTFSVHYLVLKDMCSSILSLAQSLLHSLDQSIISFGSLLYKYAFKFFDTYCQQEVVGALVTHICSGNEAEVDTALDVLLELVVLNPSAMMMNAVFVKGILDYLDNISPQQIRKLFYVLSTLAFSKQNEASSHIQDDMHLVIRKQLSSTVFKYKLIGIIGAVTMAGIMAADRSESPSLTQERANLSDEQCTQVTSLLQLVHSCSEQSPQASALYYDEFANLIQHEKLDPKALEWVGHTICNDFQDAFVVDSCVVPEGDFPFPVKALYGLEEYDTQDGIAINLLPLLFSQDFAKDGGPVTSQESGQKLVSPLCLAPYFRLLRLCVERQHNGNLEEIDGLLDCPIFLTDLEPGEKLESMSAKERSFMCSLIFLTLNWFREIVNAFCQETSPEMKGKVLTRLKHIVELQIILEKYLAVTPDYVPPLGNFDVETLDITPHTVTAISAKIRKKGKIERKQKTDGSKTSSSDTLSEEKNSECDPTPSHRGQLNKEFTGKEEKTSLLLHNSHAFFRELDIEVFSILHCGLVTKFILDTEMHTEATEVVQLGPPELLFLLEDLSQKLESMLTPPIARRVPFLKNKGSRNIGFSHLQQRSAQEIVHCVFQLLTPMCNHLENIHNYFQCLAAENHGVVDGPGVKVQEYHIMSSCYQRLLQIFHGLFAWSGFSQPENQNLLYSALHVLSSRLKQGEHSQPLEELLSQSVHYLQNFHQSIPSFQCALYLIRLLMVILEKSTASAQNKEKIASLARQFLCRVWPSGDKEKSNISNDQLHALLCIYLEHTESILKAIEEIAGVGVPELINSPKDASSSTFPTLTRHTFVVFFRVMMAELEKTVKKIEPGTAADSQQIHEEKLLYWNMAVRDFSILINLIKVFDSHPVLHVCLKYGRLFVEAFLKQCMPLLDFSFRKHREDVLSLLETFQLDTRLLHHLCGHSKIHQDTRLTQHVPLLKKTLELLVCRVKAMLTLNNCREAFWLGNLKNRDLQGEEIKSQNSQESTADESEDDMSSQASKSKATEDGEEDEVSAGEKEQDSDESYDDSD
inactive: [1] -0.018 | [4] 0.068 | [2] 0.159 | [3] -0.041 | [5] -0.009

Reference: the supplement of paper PMC10849652
